D1 ag: human D1 receptor agonism; HEK293 T-REx D1 cells, calcium flux, agonist mode; activation, % at 2 µM; 1% of 360,000 active; AID 504660
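Agonism was scored from calcium flux recorded over 180 s (1 read/s) after pintool compound addition, following a 10-cycle baseline. Cells were inducible force-coupled HEK293 TREx D1, plated overnight at 30 C and loaded with no-wash calcium dye.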
TRHR agonist: activates the human TRH receptor; P34981; TRHR cells, calcium flux fluo-8, FDSS agonist mode; activation, % at 2 µM; 0.18% of 360,000 active; AID 493084
Target sequence (P34981 whole entry, looked up): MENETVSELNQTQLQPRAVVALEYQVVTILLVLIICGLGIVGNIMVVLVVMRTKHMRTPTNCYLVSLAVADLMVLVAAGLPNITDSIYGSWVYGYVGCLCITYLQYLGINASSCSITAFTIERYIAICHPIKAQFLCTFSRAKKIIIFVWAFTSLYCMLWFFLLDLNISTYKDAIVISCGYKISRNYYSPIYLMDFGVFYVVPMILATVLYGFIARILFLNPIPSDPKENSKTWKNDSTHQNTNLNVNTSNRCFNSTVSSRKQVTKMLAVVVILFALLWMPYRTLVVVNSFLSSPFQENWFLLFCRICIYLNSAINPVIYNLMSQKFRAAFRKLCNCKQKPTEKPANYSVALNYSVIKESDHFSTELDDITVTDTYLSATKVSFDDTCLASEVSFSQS
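TRHR-expressing cells, plated overnight in medium with 10% serum, were loaded with fluo-8 calcium dye at room temperature. After a 10 s baseline, library compound was pin-added and calcium release was recorded kinetically (ex 480/em 530) as agonist response.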
D1 antag: human D1 dopamine receptor antagonism; P21728; HEK293 TREx D1 cells, calcium flux, dopamine EC80; stronger effect = lower value; activity change, negative = inhibition, % at 10 µM; 3.2% of 360,000 active; AID 504652; in the data active = activity change below about -30%
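Using tetracycline-induced force-coupled D1 Hek293 cells and a calcium dye, signals were followed for 180 s after compound, then for 180 s after EC80 dopamine, to detect inhibitors.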
Glioma ERSR ind: induces the endoplasmic reticulum stress response in human glioma cells | U87-MG GRP78 promoter luciferase reporter, 16 h | Potency, µM, most hits filed as activators | 0.02% of 420,000 active; active = well fitted activation curve with a large enough effect; also: series mostly up to about 76 µM; nearly all actives have a fitted effect of over 35% in size
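Stably transfected U87-MG glioma cells carrying a GRP78-based luciferase sensor; 16 h compound incubation. Luminescence end-point read 10 min after Bright-Glo addition at room temperature.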
TRHR enhancer: allosteric enhancers of human TRH receptor; enhancement, % at 2 µM; P34981; 0.66% of 360,000 active; TRHR cells, fluo-8 calcium fluorescence, EC20 TRH enhancement; in the data active = enhancement above about 30%
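Enhancer read-out: after compound pinning and an initial kinetic agonist-mode read, an EC20 of TRH (10 nM final) was injected and fluo-8 calcium signal (Ex 480/Em 530) followed at 1 s/cycle for 100 cycles in TRHR-expressing cells.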
D1 potentiator: enhances dopamine response at the human D1 receptor | P21728 | HEK293 TREx D1 cells, calcium flux, dopamine EC20 potentiation | potentiation, % at 10 µM | 0.036% of 360,000 active | AID 504651; in the data active = potentiation above about 30%
Each line names hits and unclear results; the compound was inactive in the other large screens. The list is not random: actives were taken first. Their share in the collection is about 4%. Rule as the data show it, unless noted: active = activation above about 30%; inactive = the rest.

COc1cccc(N2CC(C(=O)Nc3ccc(C(=O)OC(C)C)cc3)CC2=O)c1 (configuration not stated)	D1 antag -30.2
CCOC(=O)N1CCN(c2cc(=O)n(Cc3ccc(F)cc3)c(=O)[nH]2)CC1	D1 antag -37
Cc1c(C)n(Cc2ccccc2)c2ccc(C(=O)N3CCN(c4ccc(F)cc4)CC3)cc12	D1 antag -74
O=C(c1cc2sccc2n1Cc1ccccc1)N1CCCc2ccccc21	none
CCN1C(C)=C(C(=O)OC)C(c2ccccc2)N2C(=O)[C@@]3(C(=O)OC)O[C@@]12C1C(=O)CCCC13 (some centres not stated)	none (no result: D1 ag, TRHR agonist, D1 antag, TRHR enhancer, D1 potentiator)
C/C(=N/NS(=O)(=O)c1cccc([N+](=O)[O-])c1)c1ccc2c(c1)OCO2	none
CC(=O)Nc1nonc1-c1nc2ccccc2n1CC1CC1	none
C=C1CCN(C(CC(C)C)C(=O)NCc2ccc(Cl)c(Cl)c2)S(=O)(=O)c2ccccc21 (configuration not stated)	none (no result: D1 ag, TRHR agonist, D1 antag, TRHR enhancer, D1 potentiator)
Cc1ccc(C(C)C)c(OCCCn2c(=O)oc3ccccc32)c1	D1 ag 33
CCOc1ccc(/C=C/c2nc(C#N)c(NCCc3ccccc3)o2)cc1	D1 antag -37
COc1ccc(N=CC2=C(O)CC(C)(C)CC2=O)cc1	TRHR enhancer 38.3
COC(=O)Cn1c(O)c(N=NC(=O)c2ccc3c(c2)OCO3)c2ccccc21	D1 antag -35
CCC(Br)C(=O)Nc1ccc(OC)cc1 (configuration not stated)	none
CCc1ccc(NS(=O)(=O)c2[nH]ncc2C(=O)OC)cc1	D1 antag -38
Brc1cc(Br)c[n+](CCc2ccccc2)c1	none (no result: D1 ag, TRHR agonist, D1 antag, TRHR enhancer, D1 potentiator)
O=C(N/N=C/c1ccc([N+](=O)[O-])cc1)c1cc2ccccc2o1	none
O=C(Nc1cccc(S(=O)(=O)NC2=NCCC2)c1)c1cc(-c2ccccn2)nc2ccccc12	none
CCCOc1ccc(C(=O)OCC(=O)NCCc2ccc(OCC)c(OCC)c2)cc1OC	none
Cc1cc2oc(C(=O)Nc3ccc(S(N)(=O)=O)cc3)cc(=O)c2cc1C	D1 antag -58
NC(=O)CSc1nnc2sc3ccccc3n12	D1 potentiator 32.3
CC1(C(=O)Nc2ccc3c(c2)OCCO3)CCN1C(=O)C1(c2ccc(Cl)cc2)CC1 (configuration not stated)	none (no result: D1 ag, TRHR agonist, D1 antag, TRHR enhancer, D1 potentiator)
CCN(CC)C(=O)CS(=O)(=O)CC(=O)Nc1cc(OCCOC)c(Cl)cc1Cl	D1 antag -55
Cc1onc(-c2ccccc2)c1C(=O)N1CCN(C(=O)c2ccco2)CC1	TRHR enhancer 30
FC(F)(F)c1cccc(NC(=S)NCC2COc3ccccc3O2)c1 (configuration not stated)	D1 antag -35
CCOC(=O)C1CCCN(S(=O)(=O)CCNC(=O)c2cccc(OC)c2)C1 (configuration not stated)	none
COc1ccc(-n2c(SCc3nc(-c4ccc(C)cc4)no3)nnc2-c2ccccc2)cc1	none
O=c1[nH]c(=S)n(-c2ccc(Br)cc2)c2ncccc12	none (no result: D1 ag, TRHR agonist, D1 antag, TRHR enhancer, D1 potentiator)
C/C(CC(=O)Nc1cccc(Cl)c1Cl)=N\NC(=O)C(=O)N1CCCC1	none
COc1ccc2c(c1)c1c(c(=O)n(-c3ccc(F)c(Cl)c3)c(=O)n1Cc1ccccc1C)n2C	none
COc1ccc(Cn2c(S(=O)(=O)CC(N)=O)nc3ccccc32)cc1[N+](=O)[O-]	none (no result: Glioma ERSR ind)
Cc1ccc(Nc2nc3nonc3nc2Nc2cccc(C(F)(F)F)c2)cc1Cl	D1 antag -35.0
CCOc1ccc(-c2nn(-c3ccccc3)cc2C2NC(=O)NC(C)=C2C(=O)OC(C)C)cc1C (configuration not stated)	D1 antag -36
CCOC(=O)c1c(C=O)c(C)n(Cc2ccccc2Cl)c1C	none
O=C(NCC1(N2CCOCC2)CCCC1)c1cnn(-c2nccc(-c3ccco3)n2)c1C1CC1	none (no result: D1 ag, TRHR agonist, D1 antag, TRHR enhancer, D1 potentiator)
C#CCOCCOCCOCCNc1nc(N2CCN(C(=O)CCCCCCCCCCNC(=O)[C@@H](CCC(=O)O)n3cc(CCCCCN)nn3)CC2)nc(N2CCN(C(=O)CCCCCCCCCCNC(=O)[C@H](CO)n3cc(CCCCCN)nn3)CC2)n1	D1 ag 45.2
